From PubChem BioAssay AID1159580 (chemical genetic matrix, 2015)
Hit rate of the full screen: of about 5,500 compounds, about 2,000 (36%) were called active. Another 18% or so got no clear call; they are omitted. No stated cut-off is given here; in the data, active means normalized growth mostly below about 0.91 (no sharp cut-off); inconclusive means no clear call, values can overlap the other calls; inactive means mostly above about 0.92. Some of the results follow.

Assay: chemical genetic growth profiling, strain panel (AID 1159580);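 further: tested at 20 µM; growth read once vehicle control cultures reached saturation at 30 °C; 1 = growth at the plate median or of vehicle wells; lower values mean less growth of the strain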
Settings: S. cerevisiae deletion strains, growth OD
[1] = locus YAL040C, strain CLN3, hits give low values
[2] = locus YER002W, strain NOP16, hits give low values
[3] = locus YGR229C, strain SMI1, hits give low values
[4] = locus YNL175C, strain NOP13, hits give low values
[5] = locus YNL197C, strain WHI3, hits give low values
[6] = locus YNL224C, strain SQS1, hits give low values
[7] = locus YOR083W, strain WHI5 (second series), hits give low values

Measured: normalized growth

CC(C)CSc1nnc(CSCc2nc(-c3ccc(Cl)cc3)cs2)n1C
inactive: locus YAR019C, strain CDC15, hits give low values 0.979 | locus YBL105C, strain PKC1, hits give low values 0.964 | locus YBR135W, strain CKS1, hits give low values 0.968 | locus YBR136W, strain MEC1, hits give low values 0.964 | locus YBR160W, strain CDC28, hits give low values 0.97 | locus YDL017W, strain CDC7, hits give low values 0.974 | locus YDL028C, strain MPS1, hits give low values 0.966 | locus YDL101C, strain DUN1, hits give low values 0.958 | locus YDL108W, strain KIN28, hits give low values 0.96 | locus YDL132W, strain cdc53, hits give low values 0.961 | locus YDL214C, strain PRR2, hits give low values 0.94 | locus YDR052C, strain DBF4, hits give low values 0.974 | locus YDR054C, strain cdc34, hits give low values 0.968 | locus YDR226W, strain ADK1, hits give low values 0.974 | locus YDR477W, strain SNF1, hits give low values 0.965 | locus YER123W, strain YCK3, hits give low values 0.913 | locus YER133W, strain GLC7, hits give low values 0.954 | locus YFL009W, strain cdc4, hits give low values 0.976 | locus YFL029C, strain CAK1, hits give low values 0.973 | locus YFR003C, strain YPI1, hits give low values 0.965 | locus YFR019W, strain FAB1, hits give low values 0.946 | locus YFR028C, strain CDC14, hits give low values 0.97 | locus YGR040W, strain KSS1, hits give low values 0.931 | locus YGR052W, strain FMP48, hits give low values 0.979 | locus YGR092W, strain DBF2, hits give low values 0.981 | locus YHR030C, strain SLT2, hits give low values 1.03 | locus YHR079C, strain IRE1, hits give low values 1.06 | locus YHR082C, strain KSP1, hits give low values 1.03 | locus YHR205W, strain SCH9, hits give low values 0.988 | locus YIL147C, strain SLN1, hits give low values 0.962 | locus YJL095W, strain BCK1, hits give low values 0.956 | locus YJL128C, strain PBS2, hits give low values 0.929 | locus YJL157C, strain FAR1, hits give low values 0.956 | locus YJR016C, strain ILV3, hits give low values 0.971 | locus YJR066W, strain TOR1 (second series), hits give low values 0.961 | locus YJR066W, strain TOR1, hits give low values 1.05 | locus YKL048C, strain ELM1, hits give low values 0.954 | locus YKL067W, strain YNK1, hits give low values 0.95 | locus YKL101W, strain HSL1, hits give low values 0.925 | locus YKL193C, strain SDS22, hits give low values 0.971 | locus YKL203C, strain TOR2, hits give low values 1.02 | locus YLR113W, strain HOG1, hits give low values 0.865 | locus YLR133W, strain CKI1, hits give low values 0.927 | locus YLR403W, strain SFP1, hits give low values 0.948 | locus YML070W, strain DAK1, hits give low values 0.929 | locus YMR001C, strain CDC5, hits give low values 0.973 | locus YMR205C, strain PFK2 (second series), hits give low values 0.961 | locus YMR277W, strain FCP1, hits give low values 0.966 | locus YNL006W, strain LST8, hits give low values 0.979 | locus YNL020C, strain ARK1, hits give low values 0.941 | locus YNL161W, strain CBK1, hits give low values 0.973 | locus YNL183C, strain NPR1, hits give low values 1.01 | locus YNL207W, strain RIO2, hits give low values 0.967 | locus YNL222W, strain SSU72, hits give low values 0.972 | locus YNL307C, strain MCK1 (second series), hits give low values 0.974 | locus YOL078W, strain AVO1, hits give low values 0.964 | locus YOL136C, strain PFK27, hits give low values 0.882 | locus YOR061W, strain CKA2, hits give low values 0.939 | locus YOR119C, strain RIO1, hits give low values 1.01 | locus YOR231W, strain MKK1, hits give low values 0.944 | locus YOR329C, strain SCD5, hits give low values 0.974 | locus YPL031C, strain PHO85, hits give low values 0.95 | locus YPL153C, strain RAD53, hits give low values 0.96 | locus YPL204W, strain HRR25, hits give low values 0.917 | locus YPL209C, strain IPL1, hits give low values 0.974 | locus YPL256C, strain CLN2, hits give low values 0.999 | locus YPR025C, strain CCL1, hits give low values 0.969 | locus YPR106W, strain ISR1, hits give low values 0.962 | locus YPR111W, strain DBF20, hits give low values 0.95 | strain NNK1, hits give low values 0.966 | strain TSCII, hits give low values 0.969

CC1(NCC(O)COc2cccc3[nH]ccc23)CCC(C(C)(C)NC(=O)CBr)CC1 (configuration not stated)
inactive: [1] 1.04 | locus YCL061C, strain MRC1 (second series), hits give low values 0.993 | locus YDR363W, strain ESC2, hits give low values 1.03 | [2] 1.03 | locus YGR078C, strain PAC10, hits give low values 1 | [3] 0.997 | locus YMR307W, strain GAS1, hits give low values 0.99 | [4] 1.02 | [5] 1.02 | [6] 1.06 | locus YNL322C, strain KRE1, hits give low values 0.973 | [7] 1.02 | locus YPL055C, strain LGE1, hits give low values 0.968 | locus YPL241C, strain CIN2, hits give low values 1

C=CCc1ccccc1OCC(O)CN[C@]1(C)CCC[C@H](C(C)(C)NC(=O)CBr)C1 (some centres not stated)
inactive: [1] 1.01 | [2] 1.02 | [3] 1.01 | [4] 1.08 | [5] 1.03 | [6] 1.02 | [7] 1.09
